Test results taken from PubChem BioAssay (NCATS).
Results filed as inconclusive are left out. Active and inactive are the calls of the source. Unless noted, calls follow the shape of the dose curve; as a rule, active = well fitted curve in the direction sought with a large enough effect; inconclusive = small, poorly fitted or top-dose-only effect, or another doubt; inactive = no such curve, though single readings can be large; an effect the other way counts as inactive or inconclusive.

How the values were obtained:
[1] = target: Guanine nucleotide-binding protein G(i) subunit alpha-1 (Homo sapiens) (UniProt P63096); test: qHTS Assay for Inhibitors of RGS12 GoLoco Motif Activity (Green Fluorophore) (AID 879);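 also: negative values mean loss of peptide binding seen as reduced polarization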
Method in brief: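 Fluorescence polarization assay: 50 nM Gαi1 with 10 nM FITC-labeled RGS12 GoLoco peptide in 10 mM Tris pH 7.5, 150 mM NaCl, 0.1 mM GDP, 0.05% NP40, 10 min at room temperature with compound.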

[2] = qHTS Assay for Identification of Small Molecule Agonists for Thrombopoietin (TPO) Signaling Pathway (AID 917)
Method in brief: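 Activators of TPO signaling were sought in murine Ba/F3 cells transfected with the human receptor, using a luciferase gene driven by the Glycoprotein IIb promoter; 24-hr compound exposure at 37 C alongside 26 pM TPO, in IL-3-free medium.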

[3] = target: Muscarinic acetylcholine receptor M1 (Rattus norvegicus) (UniProt P08482); test: qHTS Assay for Antagonists of Acetylcholine Muscarinic M1 Receptor: Kinetic Measurement of Intracellular Calcium Response (AID 943);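 also: Fluo-4 calcium signal as peak divided by basal fluorescence over 4 min; nearly all actives have a fitted effect of over 75% in size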
Method in brief: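 Rat M1-CHO cells, 2000/well, overnight → Fluo-4 no-wash dye with probenecid, 1 h 37C → compound 10 min, room temp → basal read 6 s → carbachol EC80 (100 nM) → 4 min kinetic read; peak/basal.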

[4] = target: Muscarinic acetylcholine receptor M1 (Rattus norvegicus) (UniProt P08482); test: qHTS Assay for Antagonists of Acetylcholine Muscarinic M1 Receptor: Measurement of IP-One Response (AID 944); also: nearly all actives have a fitted effect of over 75% in size
Method in brief: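 M1-CHO (rat), 2000 cells/well, overnight recovery; cpd 10 min; carbachol EC80 (200 nM), 30 min, HEPES buffer + 50 mM LiCl pH 7.4; IP-One HTRF, Ex 337, Em 620/665 nm.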

[5] = target: Pyruvate kinase (Leishmania mexicana) (UniProt Q27686); test: qHTS Validation Assay for Inhibitors of Leishmania Mexicana Pyruvate Kinase (AID 945)
Method in brief: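 Substrate mix (0.5 mM PEP, 0.1 mM ADP, 7 mM MgCl2, 50 mM KCl, pH 7.2 imidazole) received compound by pin tool, then 0.2 nM LmPYK E451W. After 1 h at room temperature, PKLight was added and luminescence measured.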

[6] = target: Pyruvate kinase PKM (Homo sapiens) (UniProt P14618); test: qHTS Assay for Activators of Human Muscle Pyruvate Kinase (AID 954; active = well fitted curve in the direction sought with a large enough effect, not every such curve was filed as active)
Method in brief: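 Purified human PKM2 (0.1 nM) with 0.5 mM PEP (Km) and 0.1 mM ADP in 50 mM imidazole pH 7.2, KCl, MgCl2, 1 h at room temperature; ATP formed read by coupled luciferase luminescence. Normalized to no-enzyme/110 uM thiadiazolimine inhibition; 0.3 nM enzyme column for activation.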

[7] = target: Alpha-galactosidase A (Homo sapiens) (UniProt P06280); test: Counterscreen for Glucocerebrosidase Inhibitors: qHTS Assay for Human alpha-Galactosidase at pH 4.5 (AID 992)
Method in brief: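 Human enzyme (2 nM) with 80 uM 4-methylumbelliferyl alpha-D-galactopyranoside in 50 mM citric acid, 0.005% Tween-20, pH 4.5, 20 min at room temperature. Compounds 0.7 nM–77 uM; fluorescence Ex 365/Em 440 after pH 10 stop; AC50 from Hill fits.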

[8] = target: alpha-glucosidase (Oryza sativa, rice) (UniProt Q653V4); test: Counterscreen for Glucocerebrosidase Inhibitors: qHTS Assay for Rice alpha-Glucosidase at pH 5.0 (AID 997)
Method in brief: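 Rice alpha-glucosidase (4 nM final) with 400 uM 4-methylumbelliferyl-alpha-D-glucopyranoside in citrate buffer pH 5.0, 20 min at room temperature, stopped at pH 10; fluorescence 365/440 nm, compounds 0.7 nM–77 uM, AC50 from Hill fits.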

CP215 = test: qHTS profiling for inhibitors of Plasmodium falciparum proliferation (AID 504749); also: nearly all actives have a fitted effect of over 60% in size; settings: P. falciparum in erythrocytes, SYBR Green DNA, 72 h; series mostly up to 28.7 µM
Method in brief: (§1)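 Parasite proliferation within erythrocytes, 72 h exposure. Endpoint: SYBR Green I fluorescence after overnight lysis at room temperature. Controls: 0.29 uM artemisinin, DMSO.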

CP315 = test: as above; settings: P. falciparum in erythrocytes, SYBR Green DNA, 72 h; series mostly up to 28.7 µM
Method in brief: as §1

Measured: Potency

Chain of Muscarinic acetylcholine receptor M1 (Rattus norvegicus) (P08482 whole entry, looked up): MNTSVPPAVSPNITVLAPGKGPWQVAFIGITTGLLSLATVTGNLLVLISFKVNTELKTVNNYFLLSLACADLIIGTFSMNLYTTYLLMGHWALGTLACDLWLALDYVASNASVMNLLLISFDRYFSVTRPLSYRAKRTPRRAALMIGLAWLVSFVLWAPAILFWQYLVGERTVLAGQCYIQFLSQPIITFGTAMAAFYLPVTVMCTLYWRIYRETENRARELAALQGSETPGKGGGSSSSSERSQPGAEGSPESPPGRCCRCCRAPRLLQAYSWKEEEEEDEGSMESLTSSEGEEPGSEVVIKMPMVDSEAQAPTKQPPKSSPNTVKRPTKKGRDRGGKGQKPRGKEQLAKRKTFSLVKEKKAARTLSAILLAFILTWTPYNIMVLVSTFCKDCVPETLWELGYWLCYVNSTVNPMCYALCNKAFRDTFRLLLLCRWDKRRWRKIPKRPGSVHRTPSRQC
Chain of Pyruvate kinase PKM (Homo sapiens) (P14618 whole entry, looked up): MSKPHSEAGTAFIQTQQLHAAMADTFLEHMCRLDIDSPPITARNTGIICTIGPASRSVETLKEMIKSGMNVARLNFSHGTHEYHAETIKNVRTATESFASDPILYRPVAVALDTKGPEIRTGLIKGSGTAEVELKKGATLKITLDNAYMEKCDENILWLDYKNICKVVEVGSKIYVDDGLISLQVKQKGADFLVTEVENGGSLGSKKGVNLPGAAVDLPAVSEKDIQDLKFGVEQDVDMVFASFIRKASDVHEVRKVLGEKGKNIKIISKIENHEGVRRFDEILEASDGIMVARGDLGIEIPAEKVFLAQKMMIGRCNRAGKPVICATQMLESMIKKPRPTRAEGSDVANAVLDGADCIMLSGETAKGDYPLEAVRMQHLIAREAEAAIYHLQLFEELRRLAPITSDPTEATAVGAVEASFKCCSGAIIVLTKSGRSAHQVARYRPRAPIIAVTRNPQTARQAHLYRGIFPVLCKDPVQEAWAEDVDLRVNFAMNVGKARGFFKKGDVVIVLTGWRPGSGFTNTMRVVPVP
Chain of Alpha-galactosidase A (Homo sapiens) (P06280 whole entry, looked up): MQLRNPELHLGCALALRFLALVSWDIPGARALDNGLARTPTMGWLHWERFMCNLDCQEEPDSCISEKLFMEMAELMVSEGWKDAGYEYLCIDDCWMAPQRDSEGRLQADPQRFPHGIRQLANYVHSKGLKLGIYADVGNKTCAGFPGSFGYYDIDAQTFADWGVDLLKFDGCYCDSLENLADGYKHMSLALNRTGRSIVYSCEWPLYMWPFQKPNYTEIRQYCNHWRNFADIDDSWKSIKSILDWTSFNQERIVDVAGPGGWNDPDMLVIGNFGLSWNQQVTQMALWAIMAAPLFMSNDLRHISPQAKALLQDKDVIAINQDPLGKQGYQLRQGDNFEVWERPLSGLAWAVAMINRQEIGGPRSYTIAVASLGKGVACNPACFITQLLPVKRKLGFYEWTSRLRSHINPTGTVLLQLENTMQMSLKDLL
Chain of Pyruvate kinase (Leishmania mexicana) (Q27686 2-499 E452W): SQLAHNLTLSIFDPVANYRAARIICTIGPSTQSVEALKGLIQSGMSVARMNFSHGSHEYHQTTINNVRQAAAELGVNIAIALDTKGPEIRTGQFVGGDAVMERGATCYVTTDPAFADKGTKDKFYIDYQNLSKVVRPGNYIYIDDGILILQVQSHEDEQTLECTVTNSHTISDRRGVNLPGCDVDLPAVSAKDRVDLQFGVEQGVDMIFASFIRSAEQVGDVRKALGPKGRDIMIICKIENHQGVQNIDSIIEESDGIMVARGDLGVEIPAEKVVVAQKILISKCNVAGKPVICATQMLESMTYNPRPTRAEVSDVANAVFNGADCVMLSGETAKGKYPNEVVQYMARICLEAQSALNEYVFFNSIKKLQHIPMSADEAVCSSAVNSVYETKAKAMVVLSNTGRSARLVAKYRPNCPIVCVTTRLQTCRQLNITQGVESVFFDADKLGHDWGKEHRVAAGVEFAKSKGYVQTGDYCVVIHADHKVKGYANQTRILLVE
Chain of Guanine nucleotide-binding protein G(i) subunit alpha-1 (Homo sapiens) (P63096 whole entry, looked up): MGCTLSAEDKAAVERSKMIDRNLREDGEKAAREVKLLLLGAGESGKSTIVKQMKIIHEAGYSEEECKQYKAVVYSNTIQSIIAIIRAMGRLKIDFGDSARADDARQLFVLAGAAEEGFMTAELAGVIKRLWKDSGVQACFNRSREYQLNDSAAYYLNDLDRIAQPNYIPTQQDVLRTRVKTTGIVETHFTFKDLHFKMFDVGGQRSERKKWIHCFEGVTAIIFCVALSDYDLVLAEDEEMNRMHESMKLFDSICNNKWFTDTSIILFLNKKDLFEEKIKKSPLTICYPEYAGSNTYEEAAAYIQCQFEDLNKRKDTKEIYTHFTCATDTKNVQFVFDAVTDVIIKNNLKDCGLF

C[C@H](Oc1ccc(Oc2cnc3ccc(Cl)cc3n2)cc1)C(=O)O
inactive: [1] | [2] | [3] | [4] | [5] | [6] | [7] | [8]

O=C(O)[C@@H](O)[C@@H](O)[C@H](O)C(=O)CO
inactive: CP215

CC1(C)S[C@@H]2[C@H](NC(=O)Cc3ccccc3)C(=O)N2[C@@H]1C(=O)O
inactive: CP215 | CP315

C[C@H](CCC(=O)O)[C@H]1CC[C@@H]2[C@H]3[C@@H](C[C@@H](O)[C@]21C)[C@]1(C)CC[C@H](O)C[C@@H]1C[C@@H]3O
inactive: CP315
